In PubChem BioAssay AID1578 (Sanford-Burnham Center for Chemical Genomics, 2009) one finds inhibition data, which are given here for 84 molecules.

“And” between values parts separate entries of the source, which are not always exact repeats. Equal values may be shown once. Out of some 290,000 compounds screened, about 3,000 (1%) were called active. Only a selection was taken, and actives are over-represented in it overall. Unmarked numbers belong to inactive results. No stated cut-off is given here; in the data, active means inhibition mostly above about 36% (no sharp cut-off); inactive means mostly below about 34%.

What is called inhibition is the drop in the measured response relative to a control, in per cent.

The nature of the test: inhibition of NOD1-driven NF-kB reporter – cell-based, luminescence, uHTS, primary screen (AID 1578).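 Further: HEK-293T reporter cells stimulated with the NOD1 agonist gamma-tri-DAP.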 To be noted: NOD1-driven NF-kB luciferase reporter cells, at 4 µM, stronger effect = higher value. Background: Reporter assays use an easily measured gene product as a stand-in for the process of interest.
Take `CC(=O)N1N=C2C3CCN(CC3)C2C1c1ccc(C)cc1` (centres undefined): the inhibition was -23.8%.
On to `OC(CN1CCC(c2c[nH]c3ccccc23)CC1)C(F)(F)F` (centres undefined), for which the inhibition is 1.1%.
The figure for `COc1ccc(Cl)cc1C(=O)C1CCCN(Cc2cnc(C)s2)C1` (centres undefined) is -27.2%; for `Cc1csc(=N)n1Cc1ccccc1` it is -19.9%; for `CC(C)c1oc(=O)cc2c1[C@@H](O)[C@H]1OC(=O)[C@@]3(C)C[C@@H](O)[C@@H](O)[C@@]2(C)C13` (some centres undefined) it is 96.2% (active).
As for `Cc1cccc(NP(=O)(Oc2ccccc2)Oc2ccccc2)c1C`, the inhibition is -22.3%.
As to `Cc1cccc(N2C(=O)NC(=O)C3(Cc4cc(C)ccc4N(C)C3)C2=O)c1` (centres undefined), the inhibition was 11%.
Take `COCc1cc(OC(=O)N(C)C)nc2c1c(C)nn2C`: the inhibition was -6.7%.
Take `COc1ccc(CCC(=O)N2C[C@H]3C[C@@H](C2)c2cccc(=O)n2C3)cc1`: the inhibition was 53.1% (active).
Consider `COC(=O)C1=Nc2ccccc2/C1=C\c1c(O)n(-c2ccc(OC)cc2)c(=O)[nH]c1=O`, for which the inhibition is 9.9%.
In the case of `CN(C)CC1CSCCC1(O)c1ccccc1` (centres undefined) it was -5.3%; in that of `Cc1c(P(=S)(c2ccccc2)c2ccccc2)[n+]2ccccc2n1C`, -18.7%; in that of `Cc1ccc(-c2nc3ccccc3c(=O)n2-c2ccncc2)cc1`, -34.6%.
As for `O=C(Cc1ccccc1)N1CCN(Cc2cccc(Br)c2)CC1`, the inhibition is 0.2%.
Consider `O=C(/C=C/c1ccccc1)NCCc1cnc[nH]1`, for which the inhibition was 32.6% (active).
As to `O=C(Nc1ccncc1)c1cccn(Cc2ccccc2)c1=O`, the inhibition is 33.5% (active).
For the molecule `C[C@H]1CCC[C@H](O)CCCCCc2cc(O)cc(O)c2C(=O)O1`, the inhibition was 71.9% (active).
Take `C/C(=N\N1CCCCCC1)c1c(O)n(C)c(=O)n(C)c1=O`: the inhibition is -4.6%.
Take `CC(C)c1ccc(N2C(=O)NC(=O)/C(=C\C=C\c3ccco3)C2=O)cc1`: the inhibition was 78.9% (active).
The figure for `CCCCn1c(O)c(/C=C2/C=CC=N2)c(=O)[nH]c1=O` is -7.3%.
For the molecule `CC1CCC(C(C)C)C(OP(N)(=O)c2ccccc2)C1` (centres undefined), the inhibition was 12.7%.
Turning to `CCOc1ccc(C2(C#N)CC[N+](C)(C)CC2)cc1`, the inhibition is -0.5%.
On to `COc1cccc(NP(=O)(Oc2ccccc2)Oc2ccccc2)c1`, for which the inhibition was -28.2%.
For `CC12CC[C@H]3[C@@H](CCC4(O)C[C@H](O)CCC34/C=N/NC(=O)c3ccccc3O)C1(O)CCC2C1=CC(=O)OC1` (some centres undefined), the inhibition was 4.5%.
In the case of `Cc1ccc2c(c1)C1CN(C)CCC1N2C(=S)Nc1cccnc1` (centres undefined) it was -34%; in that of `O=C(C1CCCN(S(=O)(=O)c2cccc3nsnc23)C1)N1CCC2(CC1)OCCO2` (centres undefined), -9.3%; in that of `Cc1ccc2c(c1)CCCN2N=O`, -27.4%.
In the case of `CN1CCC(c2c[nH]c3ccccc23)C1` (centres undefined) it was 34.9% (active); in that of `COc1ccccc1[As](=O)(O)CC(O)COc1ccc(Cl)cc1Cl` (centres undefined), -11%; in that of `O=c1cccc2n1CC1CC2CN(Cc2cccc(Cl)c2Cl)C1` (centres undefined), 63.8% (active).
In the case of `CC(C)c1oc(=O)cc2c1[C@@H](O)[C@H]1OC(=O)[C@@]3(C)CC[C@@H](O)[C@@]2(C)C13` (some centres undefined), the inhibition was -5.4%.
As for `CC1CCC(C(C)C)C(OC(=O)COC(=O)c2ccccc2N)C1` (centres undefined), the inhibition is 79.2% (active).
On to `CCOc1ccccc1Oc1coc2cc(OC(=O)N(C)C)ccc2c1=O`, for which the inhibition was 0.4%.
On to `CC(C)(C)C(=O)c1cn(CC(=O)NCc2ccco2)c2ccccc12`, for which the inhibition is -39.1%.
Turning to `CC(C)(C)NC(=S)/N=C(\N)N[N+](=O)[O-]`, the inhibition is -21.7%.
The figure for `CCOc1ccc(-n2c(O)c(N=Nc3ccc([N+](=O)[O-])cc3)c(=O)[nH]c2=O)cc1` is -17.8%.
In the case of `COc1ccc(-n2nc(C(=O)NCC(=O)N3CCC4(CC3)OCCO4)c3ccccc3c2=O)cc1` it was -47.4%; in that of `S=C(NCCc1ccccc1)NCCc1cnc[nH]1`, 0.7%; in that of `CN(C)c1ccc(C(=O)N/N=C/C23CC[C@@H](O)CC2(O)CC[C@@H]2[C@@H]3CCC3(C)C(C4=CC(=O)OC4)CCC23O)cc1` (some centres undefined), 45% (active).
On to `c1ccc(-c2nc(N3CCOCC3)s[n+]2-c2ccccc2)cc1`, for which the inhibition was -49.7%.
For the molecule `O=[N+]([O-])c1ccc(Nc2ccccc2)cc1`, the inhibition was 26.1%.
Regarding `O=c1[nH]c(=O)n(-c2ccccc2)c(O)c1N=Nc1ccc(Br)cc1`, the inhibition was 60.1% (active).
Take `O=C(Nc1ccccc1)c1cccn(Cc2ccccc2)c1=O`: the inhibition is 23%.
Regarding `COc1cccc([C@@]2(O)CCCC[C@@H]2CN(C)C)c1`, the inhibition is -1.9% and 1.4%.
Turning to `CN1CCN(/N=C/c2c[nH]c3ccccc23)CC1`, the inhibition was -2.1%.
For the molecule `Cc1cc(/C=C2\C(=O)NC(=O)N(C)C2=O)c(C)n1-c1ccc2c(c1)OCO2`, the inhibition is -6.1%.
In the case of `CC(C)C(=O)Nc1nnc(CCN(CCc2nnc(NC(=O)C(C)C)s2)[N+](=O)[O-])s1` it was 0.8%; in that of `CN(C)CC1Oc2ccccc2OC1(O)c1ccccc1` (centres undefined), 56.4% (active); in that of `CCC(=NCCO)c1c(O)n(-c2ccccc2)c(=O)[nH]c1=O`, 11.4%.
In the case of `Cc1c(N)c(C)c([N+](=O)[O-])c(C)c1[N+](=O)[O-]` it was 69.5% (active).
Regarding `COc1ccccc1NC(=O)N1C[C@@H]2C[C@@H](C1)c1cccc(=O)n1C2`, the inhibition was -34.3%.
As for `CC1(C)C[C@H]2C=C(C=O)[C@]3(C=O)C[C@]3(C)[C@H]2C1`, the inhibition is 106% (active).
As to `Fc1cccc(CN2CCN(c3ccc(Cl)cc3)CC2)c1`, the inhibition is -10.4%.
In the case of `Cc1c(N=Nc2c(O)[nH]c(=S)[nH]c2=O)c(=O)n(-c2ccccc2)n1C`, the inhibition is 12.7%.
`CC12CC[C@H]3[C@@H](CCC4(O)C[C@H](O)CCC34/C=N/NC(=O)Cc3ccccc3)C1(O)CCC2C1=CC(=O)OC1` (some centres undefined): the inhibition was -7%.
The figure for `CNCC(C)c1ccccc1` (centres undefined) is -8.7%; for `O=c1[nH]c(=S)n(C2CC2)c(O)c1C=NCC1CCCO1` (centres undefined) it is -13.4%; for `O=C(c1ccco1)c1cn(Cc2ccccc2Cl)c2ccccc12` it is 19.5%.
As to `Cc1ccc(C)c(NP(=O)(Oc2ccccc2)Oc2ccccc2)c1`, the inhibition was 48.1% (active).
Regarding `O=C(Nc1cccc(C(F)(F)F)c1)c1cccn(Cc2ccc3c(c2)OC(F)(F)O3)c1=O`, the inhibition is 35.6%.
As to `COc1ccccc1OCCCn1cc(C(=O)c2ccco2)c2ccccc21`, the inhibition was 3.3%.
The figure for `O=[N+]([O-])c1ccc(N2CCCNCC2)c2ncccc12` is -0.2%; for `O=C1CC(c2ccccc2)CC(O)=C1C=NCCN1CCN(C(=O)Cc2ccccc2)CC1` (centres undefined) it is 8.5%; for `CNc1ccc2oc(C[C@H]3O[C@@]4(CC[C@H]3C)O[C@H]([C@H](C)C(=O)c3ccc[nH]3)[C@H](C)C[C@H]4C)nc2c1C(=O)O` it is 76.2% (active).
`Cc1cc(C=C2C(=O)NC(=O)NC2=O)c(C)n1-c1ccc2c(c1)OCO2`: the inhibition was 55.3%.
The figure for `Cc1ccc(OCC(=O)N2CCN(C3CCC(c4ccccc4)CC3)CC2)cc1` (centres undefined) is -32.4%.
In the case of `COc1ccc(C(=O)N/N=C/C23CC[C@@H](O)CC2(O)CC[C@@H]2[C@@H]3CCC3(C)C(C4=CC(=O)OC4)CCC23O)cc1` (some centres undefined), the inhibition was 12.5%.
On to `O=c1cccc2n1CC1CC2CN(Cc2c(Cl)cccc2Cl)C1` (centres undefined), for which the inhibition was 14%.
Consider `COC(=O)[C@@H]1[C@@H](C(=O)OC)C2(c3ccccc3-c3ccccc32)N(c2ccc(Cl)cc2)N1C#N`, for which the inhibition was -7.2%.
With `O=[N+]([O-])c1ccc(NCc2ccc(Cl)cc2)c2ccncc12`, the inhibition is 37% (active).
Turning to `COc1ccc(CC(=O)N2C[C@H]3C[C@@H](C2)c2cccc(=O)n2C3)cc1`, the inhibition was 24.2%.
In the case of `Cc1nc2cc(C(F)(F)F)ccc2n1C1CCN(Cc2nnnn2Cc2cccs2)CC1`, the inhibition is -21.1%.
Turning to `CCCCCn1c(=O)c(C(=O)Nc2ccccn2)c(O)c2ccccc21`, the inhibition was -4.7%.
As to `O=C1CN(C(=O)CN2CCCCC2)C(c2ccccc2)c2cc(Br)ccc2N1` (centres undefined), the inhibition was -24.1%.
Take `O=C(CN1CC(c2ccccc2)CC1=O)Nc1ccc(F)cc1` (centres undefined): the inhibition is -14.5%.
The figure for `C[C@H]1CCCC(=O)CCCCCc2cc(O)cc(O)c2C(=O)O1` is 10.7%; for `C[C@H]1O[C@@H](O[C@H]2[C@@H](O)C[C@H](O[C@H]3[C@@H](O)C[C@H](O[C@H]4CC[C@@]5(C)[C@H](CC[C@@H]6[C@@H]5CC[C@]5(C)[C@@H](C7=CC(=O)OC7)CC[C@]65O)C4)O[C@@H]3C)O[C@@H]2C)C[C@H](O)[C@@H]1O` it is 105% (active).
In the case of `COc1cc(C(=O)N/N=C/C23CC[C@@H](O)CC2(O)CC[C@@H]2[C@@H]3CCC3(C)C(C4=CC(=O)OC4)CCC23O)ccc1O` (some centres undefined), the inhibition is -5.4%.
On to `O=C(CN1CC=C(c2ccccc2)CC1)Nc1c(Cl)cccc1Cl`, for which the inhibition is 30.6%.
Take `Cc1cccnc1-n1c(-c2ccco2)nc2ccccc2c1=O`: the inhibition was -8.5%.
Regarding `c1ccc2c(c1)CNc1ccccc1O2`, the inhibition is -9%.
As to `O=[N+]([O-])c1ccc(NC2CCCC2)c2ccncc12`, the inhibition was 40.7%.
With `CN1CCC2(O)OCCCC2C1` (centres undefined), the inhibition is 4.3%.
Turning to `O=C(CCCc1ccccc1)NCCc1cnc[nH]1`, the inhibition was -15.9%.
